This note sets out measurements from PubChem BioAssay (EPA / NIEHS).

SMILES strings stand for the structures. “And” between values parts separate entries of the source, which are not always exact repeats. Equal values may be shown once. Inconclusive results are not listed. The source made the active and inactive calls. The calls were made as follows: active = hit-call score of the fitted dose curve at least 0.9, where 1 is the maximum; inconclusive = response in the unintended direction; inactive = score below 0.9.

Assay [1] is described as follows: TOX21_p53_BLA_p2_viability: Viability Assessment in the Tox21 HCT-116 p53 Agonism Beta-lactamase Assay, Phase 2 (AID 2283591).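 Also: compound exposure lasted 16 h at 37 °C; actives lower the ATP signal meaning cytotoxicity.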 Put shortly: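 HCT116 p53-bla cells, 4000/well, dosed after 5 h plating (217-fold dilution of DMSO stocks) and incubated 16 h at 37C. Viability taken as cellular ATP by CellTiter-Glo luminescence after 30 min RT; signal loss marks cytotoxicity.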

Assay [2] has as its target Cellular tumor antigen p53 (Homo sapiens) (UniProt P04637). Briefly: TOX21_p53_BLA_p2_ratio: Tox21 HCT-116 p53 Agonism Beta-lactamase Assay, Ratio, Phase 2 (AID 2283592). The method, boiled down: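 Read-out is the blue/green (460/530 nm, 405 nm excitation) ratio after 2 h CCF4-AM loading, fitted as gain versus DMSO. Compounds, pinned at 217-fold dilution from DMSO stocks, stayed 16 h on HCT-116 beta-lactamase reporter cells seeded 5 h earlier.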

The nature of assay [3]: TOX21_p53_BLA_p3_viability: Viability Assessment in the Tox21 HCT-116 p53 Agonism Beta-lactamase Assay, Phase 3 (AID 2283593).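 Also: cells exposed to compound for 16 h before reading.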 Put shortly:
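HCT116 cells, 4000/well, dosed 5 h after plating by pin transfer (217-fold dilution from DMSO stock) and incubated 16 h at 37C, 5% CO2. Viability read as ATP luminescence with CellTiter-Glo after 30 min at room temperature.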

Assay [4] deals with Cellular tumor antigen p53 (Homo sapiens) (UniProt P04637). Briefly: TOX21_p53_BLA_p3_ratio: Tox21 HCT-116 p53 Agonism Beta-lactamase Assay, Ratio, Phase 3 (AID 2283596). Put shortly:
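Cells were seeded at 4000/well, rested 5 h at 37C, then dosed with DMSO compound solutions (217-fold dilution) for 16 h. CCF4-AM substrate was loaded for 2 h at room temperature, and the 460/530 nm emission ratio was fitted for gain of signal versus DMSO.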

Assay [5] is described as follows: TOX21_p53_BLA_p4_viability: Viability Assessment in the Tox21 HCT-116 p53 Agonism Beta-lactamase Assay, Phase 4 (AID 2283597).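 Also: hits lower the luminescence signal meaning cytotoxicity.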 Put shortly: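 Cytotoxicity as reduced cellular ATP (CellTiter-Glo luminescence, 30 min room temperature), measured in the same wells following the CCF4 FRET p53 reading. Human HCT-116 cells received compounds in DMSO (217-fold dilution) for 16 h.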

In assay [6] the target is Cellular tumor antigen p53 (Homo sapiens) (UniProt P04637). Put plainly: TOX21_p53_BLA_p5_ratio: Tox21 HCT-116 p53 Agonism Beta-lactamase Assay, Ratio, Phase 5 (AID 2283599). Put shortly:
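HCT-116 p53-bla cells (4000/well) plated 5 h, dosed with compound (217-fold DMSO dilution) for 16 h at 37 C; CCF4-AM substrate 2 h at room temperature. Activity is the 460/530 nm emission ratio (405 nm excitation), fitted in gain-of-signal direction versus DMSO.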

The nature of assay [7]: TOX21_p53_BLA_p5_viability: Viability Assessment in the Tox21 HCT-116 p53 Agonism Beta-lactamase Assay, Phase 5 (AID 2283600). The method, boiled down: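 Viability came from CellTiter-Glo ATP luminescence, read after 30 min at room temperature. Before this, HCT-116 p53-bla cells (4000/well) had 16 hours of compound exposure at 37C, with DMSO stocks diluted 217-fold on transfer.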

Assay [8] addresses Cellular tumor antigen p53 (Homo sapiens) (UniProt P04637). Put plainly: TOX21_p53_BLA_p4_ratio: Tox21 HCT-116 p53 Agonism Beta-lactamase Assay, Ratio, Phase 4 (AID 2283601). Put shortly: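 HCT-116 p53 beta-lactamase reporter cells (4000/well) preincubated 5 h, then compound (217-fold dilution of DMSO stock) for 16 h at 37C. CCF4-AM substrate added 2 h at room temperature; 460/530 nm emission ratio fitted upward versus DMSO.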

Assay [9] addresses Thyroid hormone receptor alpha (Rattus norvegicus) + Thyroid hormone receptor beta (Rattus norvegicus) (UniProt P18113+P63059). Briefly: TOX21_TR_LUC_GH3_Antagonist_Followup: Tox21 GH3 Thyroid Hormone Receptor Antagonism Luciferase Follow-Up Assay (AID 2283942). Put shortly:
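Luminescence read-out (ONE-Glo, 30 min at room temperature) in GH3 reporter cells challenged with 1.0 nM T3 final. Compounds ran at 92 uM to 5nM over 15 concentrations for 24 h; DMSO served as negative control and baseline.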

Assay [10] has as its target THRA (gene 7067) (UniProt P10827). Put plainly: TOX21_TRA_COA_Antagonist_Followup_ratio: Tox21 Thyroid Hormone Receptor alpha Antagonism through Coactivator Recruitment Follow-Up Assay, Ratio (AID 2283953). Put shortly: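 We measured antagonism of T3-type coactivator recruitment using a TR-FRET ratio (emission 520 and 495 nm) between a Tb-labelled anti-GST antibody on TRα LBD (2.5 nM) and SRC-2 peptide (200 nM). Activity was scaled between DMSO and T3 wells.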

Assay [11] concerns the target THRB (gene 7068) (UniProt P10828). Briefly: TOX21_TRB_BLA_Antagonist_Followup_ratio: Tox21 Thyroid Hormone Receptor beta Antagonism Beta-lactamase (BLA) Follow-Up Assay, Ratio (AID 2283958). The method, boiled down: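 Using charcoal-stripped 2% FBS medium, human TRβ-LBD/GAL4 reporter HEK293T cells received test compounds for 18 h. The endpoint is the cleaved-to-uncleaved substrate ratio (460/530 nm).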

Assay [12] is described as follows: TOX21_TRB_BLA_Antagonist_Followup_viability: Viability Assessment in the Tox21 Thyroid Hormone Receptor beta Antagonism Beta-lactamase (BLA) Follow-Up Assay (AID 2283961). The method, boiled down:
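ATP-based CellTiter-Glo luminescence (30 min, room temperature) run in the same wells as the TRβ-bla readout. Cells: GeneBLAzer HEK293T expressing GAL4-TRβ LBD, exposed 18 h at 37C to compounds at 11 concentrations in triplicate, stripped-serum medium.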

Assay [13] addresses Retinoic acid receptor RXR-alpha (Homo sapiens) (UniProt P19793). Put plainly: TOX21_TR_RXR_BLA_Antagonist_Followup_ratio: Tox21 Thyroid Hormone Receptor beta Retinoid X Receptor alpha (RXRa) Antagonism Beta-lactamase (BLA) Follow-Up Assay, Ratio (AID 2283972). Put shortly: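 After 5 h attachment at 37C, HEK293T RXRa-bla cells (2,500/well, 2% charcoal-stripped FBS, no phenol red) received compounds at 11 concentrations in triplicate for 16 h. Beta-lactamase read as 460:530 nm ratio after 2 h RT substrate loading.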

Assay [14] is described as follows: TOX21_TR_RXR_BLA_Antagonist_Followup_viability: Viability Assessment in the Tox21 Thyroid Hormone Receptor beta Retinoid X Receptor alpha (RXRa) Antagonism Beta-lactamase (BLA) Follow-Up Assay (AID 2283979). Put shortly:
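RXRa-bla HEK293T cells (2,500/well, phenol red-free DMEM, 2% charcoal-stripped FBS) were attached 5 h, then exposed to compounds at 11 concentrations in triplicate for 16 h at 37C. Viability measured by CellTiter-Glo ATP luminescence, bidirectional fitting versus DMSO.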

The target in assay [15] is PGR (gene 5241) (UniProt P06401). Briefly: TOX21_PR_BLA_Followup_Antagonist_ratio: Tox21 HEK293 Progesterone Receptor (PR) Antagonism Beta-lactamase Follow-Up Assay, Ratio (AID 2283934).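 Also: PR-UAS-bla HEK293T cells stimulated with 1 nM R5020 agonist for 16 hr.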 Put shortly:
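Measured in PR-UAS-bla HEK293T cells co-treated with compound and 1 nM promegestone for 16 hr; beta-lactamase ratio read after 2 h FRET substrate loading, with parallel CellTiter-Glo cytotoxicity.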

Assay [16] is described as follows: TOX21_PR_BLA_Followup_Agonist_viability: Viability Assessment in the Tox21 HEK293 Progesterone Receptor (PR) Agonism Beta-lactamase Follow-Up Assay (AID 2283935).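 Also: signal loss means lower viability so actives are cytotoxic.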 The method, boiled down:
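Viability is read as CellTiter-Glo luminescence, where loss of signal indicates cytotoxicity. The cells are PR-UAS-bla HEK293T given compounds for 16 hr at 37C and 5% CO2, in the same wells used for the bla readout.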

A short description of assay [17]: TOX21_PR_BLA_Followup_Antagonist_viability: Viability Assessment in the Tox21 HEK293 Progesterone Receptor (PR) Antagonism Beta-lactamase Follow-Up Assay (AID 2283936).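 Also: cells exposed to compound with R5020 agonist for 16 h; hits lower the luminescence signal meaning cytotoxicity.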 Put shortly:
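PR-UAS-bla HEK293T cells in medium with 2% charcoal-stripped FBS were treated with compounds plus R5020 for 16 hr at 37C. After the beta-lactamase read, CellTiter-Glo was added to the same wells and luminescence read after 30 min at room temperature.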

THRB (gene 7068), sequence (P10828 whole entry, looked up, the tested form may be a part): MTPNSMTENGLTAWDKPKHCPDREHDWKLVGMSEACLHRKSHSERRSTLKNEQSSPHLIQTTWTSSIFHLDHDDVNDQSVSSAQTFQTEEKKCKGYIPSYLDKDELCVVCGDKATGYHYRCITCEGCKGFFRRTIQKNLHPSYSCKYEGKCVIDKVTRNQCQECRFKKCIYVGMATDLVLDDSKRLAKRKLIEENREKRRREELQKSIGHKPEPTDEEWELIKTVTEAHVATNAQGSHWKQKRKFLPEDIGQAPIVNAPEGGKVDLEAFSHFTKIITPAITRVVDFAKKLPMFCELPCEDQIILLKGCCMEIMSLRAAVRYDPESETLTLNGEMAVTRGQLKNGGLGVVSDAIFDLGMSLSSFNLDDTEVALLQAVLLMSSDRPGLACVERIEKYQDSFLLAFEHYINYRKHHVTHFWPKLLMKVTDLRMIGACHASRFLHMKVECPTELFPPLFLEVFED
THRA (gene 7067), sequence (P10827 whole entry, looked up, the tested form may be a part): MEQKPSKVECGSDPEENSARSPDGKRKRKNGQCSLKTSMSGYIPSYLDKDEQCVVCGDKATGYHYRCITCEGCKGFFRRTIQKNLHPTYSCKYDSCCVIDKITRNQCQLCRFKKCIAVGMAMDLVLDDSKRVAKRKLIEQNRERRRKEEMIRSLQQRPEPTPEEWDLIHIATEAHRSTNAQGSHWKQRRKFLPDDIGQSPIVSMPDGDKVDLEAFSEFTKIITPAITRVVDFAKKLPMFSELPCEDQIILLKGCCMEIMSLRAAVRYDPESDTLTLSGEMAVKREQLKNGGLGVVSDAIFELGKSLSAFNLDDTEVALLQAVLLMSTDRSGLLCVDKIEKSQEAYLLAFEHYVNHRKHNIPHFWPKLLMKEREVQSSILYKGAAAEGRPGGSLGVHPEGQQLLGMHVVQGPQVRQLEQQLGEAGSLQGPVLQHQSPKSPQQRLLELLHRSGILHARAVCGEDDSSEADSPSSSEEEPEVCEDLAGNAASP
Cellular tumor antigen p53 (Homo sapiens), sequence (P04637 whole entry, looked up): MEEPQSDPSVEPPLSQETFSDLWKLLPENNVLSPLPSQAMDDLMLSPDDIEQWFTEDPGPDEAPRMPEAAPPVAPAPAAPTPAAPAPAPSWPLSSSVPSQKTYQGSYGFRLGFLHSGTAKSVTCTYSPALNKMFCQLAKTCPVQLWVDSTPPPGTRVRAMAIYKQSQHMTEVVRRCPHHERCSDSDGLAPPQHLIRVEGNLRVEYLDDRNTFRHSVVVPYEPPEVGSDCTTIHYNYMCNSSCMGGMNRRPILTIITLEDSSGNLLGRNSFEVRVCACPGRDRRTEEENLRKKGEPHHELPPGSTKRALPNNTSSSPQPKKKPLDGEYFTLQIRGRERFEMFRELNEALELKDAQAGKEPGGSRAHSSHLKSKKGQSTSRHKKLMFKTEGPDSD
Retinoic acid receptor RXR-alpha (Homo sapiens), sequence (P19793 whole entry, looked up): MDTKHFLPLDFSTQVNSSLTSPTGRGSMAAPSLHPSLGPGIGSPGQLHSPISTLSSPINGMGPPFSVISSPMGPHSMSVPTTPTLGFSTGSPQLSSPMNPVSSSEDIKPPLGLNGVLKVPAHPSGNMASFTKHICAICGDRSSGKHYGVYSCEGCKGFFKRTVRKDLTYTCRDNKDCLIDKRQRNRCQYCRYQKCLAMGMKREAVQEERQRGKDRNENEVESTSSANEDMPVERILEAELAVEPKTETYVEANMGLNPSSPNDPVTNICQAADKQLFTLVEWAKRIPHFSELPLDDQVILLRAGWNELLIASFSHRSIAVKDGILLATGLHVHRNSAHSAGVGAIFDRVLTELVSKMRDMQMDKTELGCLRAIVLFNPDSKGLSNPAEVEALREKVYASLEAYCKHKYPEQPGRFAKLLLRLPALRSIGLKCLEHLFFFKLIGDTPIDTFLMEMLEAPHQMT
PGR (gene 5241), sequence (P06401 whole entry, looked up): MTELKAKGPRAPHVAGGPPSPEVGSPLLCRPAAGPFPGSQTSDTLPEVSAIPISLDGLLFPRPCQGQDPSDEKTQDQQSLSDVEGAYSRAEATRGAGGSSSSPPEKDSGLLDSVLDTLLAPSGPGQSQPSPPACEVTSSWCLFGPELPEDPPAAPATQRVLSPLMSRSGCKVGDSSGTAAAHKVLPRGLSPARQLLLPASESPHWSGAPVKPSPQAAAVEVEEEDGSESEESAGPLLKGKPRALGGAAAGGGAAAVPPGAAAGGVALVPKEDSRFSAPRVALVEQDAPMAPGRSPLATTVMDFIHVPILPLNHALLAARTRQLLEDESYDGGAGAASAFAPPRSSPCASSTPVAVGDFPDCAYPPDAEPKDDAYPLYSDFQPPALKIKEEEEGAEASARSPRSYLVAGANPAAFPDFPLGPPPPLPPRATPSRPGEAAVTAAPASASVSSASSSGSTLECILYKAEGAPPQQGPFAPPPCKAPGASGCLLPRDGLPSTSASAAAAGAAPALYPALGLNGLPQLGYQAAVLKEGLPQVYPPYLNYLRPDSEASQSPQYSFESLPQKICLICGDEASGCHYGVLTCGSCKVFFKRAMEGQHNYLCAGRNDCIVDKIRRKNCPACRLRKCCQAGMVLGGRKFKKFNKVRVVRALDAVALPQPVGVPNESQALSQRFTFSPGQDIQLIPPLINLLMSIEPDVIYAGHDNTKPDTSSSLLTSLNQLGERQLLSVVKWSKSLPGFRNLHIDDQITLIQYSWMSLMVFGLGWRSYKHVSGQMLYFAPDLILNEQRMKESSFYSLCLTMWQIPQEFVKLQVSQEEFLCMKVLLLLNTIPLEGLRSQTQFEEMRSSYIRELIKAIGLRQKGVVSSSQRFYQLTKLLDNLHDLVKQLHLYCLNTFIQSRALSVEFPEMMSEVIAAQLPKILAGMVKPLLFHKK

What is called AC50 is the midpoint of the concentration-response curve, whichever way the signal moves. In the case of `CC1(C)N=C(N)N=C(N)N1c1ccc(Cl)cc1`, the half-maximal activity concentration (AC50) was 6.72 µM (active) in assay [1]; 28.2 µM (active) in assay [2]; 13.9 µM (active) in assay [3]; 6.46 µM (active) in [5]; 7.84 µM (active) in assay [7]; 32.1 µM (active) in [12]. For the same compound, the result in assay [4], in assay [6], in [8], in [9], in [10] and in assay [11] was inactive. Besides, the outcome in [13] and in assay [14] was inactive.

Consider `O=C1C(=O)c2ncccc2-c2cccnc21`, for which the result in assay [1], in [3], in assay [7], in [9], in assay [10] and in assay [11] was inactive. In addition, the result in [13] and in assay [14] was inactive. In addition, the AC50 was 1.01 µM (active) in [2]; 1.08 µM (active) in [4]; 5.12 µM (active) in assay [5]; 0.599 µM (active) in assay [6]; 0.96 µM (active) in assay [8]; 5.41 µM (active) in [12].

With `Oc1c(I)cc(I)c2cccnc12`, the values for the AC50 in assay [1], in assay [3] and in assay [5] were 10.6 µM (active), 9.75 µM (active) and 23 µM (active), respectively. Moreover, the outcome in assay [2], in assay [4], in assay [6], in assay [7], in assay [8] and in assay [9] was inactive. In addition, the result in assay [11], in assay [12], in assay [13] and in assay [14] was inactive.

In the case of `CC(C)C[C@H](NC(=O)[C@H](Cc1ccccc1)NC(=O)c1cnccn1)B(O)O`, the concentration at half-maximal activity (AC50) in [1] is 283 nM (active) and 357 nM (active); in [2], 9.74 nM (active) and 12.9 nM (active); in assay [3] it was 318 nM (active) and 262 nM (active); in assay [4], 10.5 nM (active) and 14.1 nM (active); in assay [5] it was 128 nM (active) and 150 nM (active); in assay [6], 25.2 nM (active) and 15.7 nM (active). Further, the AC50 in [7] was 554 nM (active) and 442 nM (active); in assay [8], 9.86 nM (active) and 13 nM (active); in assay [15] it was 0.168 µM (active). Also, the compound was called inactive in assay [16] and in assay [17].

For the compound `CC(C)=CCC1=C(O)c2ccccc2C(=O)C1=O`, the result in [1], in assay [3], in assay [5], in assay [7], in [9] and in assay [10] was inactive. For the same compound, the outcome in assay [11], in assay [12], in assay [13] and in assay [14] was inactive. Further, the AC50 in assay [2] was 1.36 µM (active); in assay [4], 1.27 µM (active); in [6] it was 1.74 µM (active); in assay [8] it was 2.71 µM (active).

With `O=c1[nH]c(=O)n([C@H]2C[C@H](O)[C@@H](CO)O2)cc1F`, the outcome in [1], in assay [2], in assay [9], in assay [10], in [11] and in assay [12] was inactive. In addition, the result in [13] and in assay [14] was inactive. Besides, the concentration at half-maximal activity (AC50) in assay [3] was 0.6 µM (active); in assay [4], 1.45 µM (active); in assay [5], 1.53 µM (active); in assay [6] it was 1.8 µM (active); in assay [7], 0.595 µM (active); in assay [8], 6.7 µM (active).

`Cc1nc2ccccc2n1Cc1ccc(Cl)cc1`: the call in assay [1], in assay [2], in assay [3], in [4], in assay [5] and in assay [6] was inactive. The result in [7], in assay [8], in assay [10], in assay [11], in assay [12] and in [13] was inactive. The result in assay [14] was inactive.
